Experimental data reported in ChEMBL document CHEMBL4888484, “Replenishing the malaria drug discovery pipeline: Screening and hit evaluation of the MMV Hit Generation Library 1 (HGL1) against asexual blood stage Plasmodium falciparum ,using a nano luciferase reporter read-out” (2022).
Hit rate of the full screen: of about 4,800 compounds, about 420 (8.8%) showed an effect of 50% or more. The entries come from a sample that favours strong results as a whole.

System: Plasmodium falciparum
Test: Confirmatory screen in NF54 nanoGlo assay, in single point, at 2uM, 72h
Type: functional, Erythrocyte
Settings: timepoint 72 hour

Question: How did the “% Inhibition” value turn out when `Oc1ccc2cc(CN3CCC[C@H](CN4CCCC4)C3)ccc2c1` was run?
Answer: 17%

Question: `Cc1nsc(N2CCN(CC(C)O)C(C)C2)n1` (stereo not drawn) was tested. Which “% Inhibition” value did it give?
Answer: -4%

Question: `COc1ccc(Cl)cc1S(=O)(=O)c1cnc(N2CCOCC2)nc1N` was tested. Which “% Inhibition” value did it give?
Answer: -2%

Question: `Oc1ccc2ncccc2c1[C@@H](Nc1ccccn1)c1cccc(Br)c1` was tested. Which “% Inhibition” value did it give?
Answer: 67%

Question: For `Cc1cccc(OC[C@@H](O)Cn2cnc(C)c(C)c2=O)c1`, which “% Inhibition” value is on record?
Answer: 5%

Question: With `CCOC(=O)CCn1cc(F)c(=O)[nH]c1=O` as the compound, how does the “% Inhibition” value read?
Answer: 77%

Question: For `CCOc1ccc([C@@H](Nc2nc(C)cc(C)n2)c2cc(C)sc2NC(=O)c2ccccc2)cc1`, which “% Inhibition” value is on record?
Answer: 1%

Question: `Cn1ccc2cccc(NC(=O)N3CC(C)(CO)C3)c21` was tested. Which “% Inhibition” value did it give?
Answer: 1%

Question: How did the “% Inhibition” value turn out when `Cc1ccnc(CNC(=O)N[C@H]2CCc3ccc(F)cc32)c1` was run?
Answer: -10%

Question: With `CC[C@H](C)NS(=O)(=O)c1cccc(N)c1` as the compound, how does the “% Inhibition” value read?
Answer: -4%

Question: Which “% Inhibition” value does the source give for `COc1cccc(NC(=O)Cn2c(=O)n(C)c(=O)c3sc(N4CCCC4)nc32)c1` here?
Answer: 0%

Question: With `CC(C)[C@@H]1CCc2ccccc2N1Cc1nc(N)nc(N(C)C)n1` as the compound, how does the “% Inhibition” value read?
Answer: -4%

Question: `O=C(Cc1ccc(Cl)cn1)Nc1ccnn1[C@H]1CCCc2ccccc21` was tested. Which “% Inhibition” value did it give?
Answer: -10%

Question: Which “% Inhibition” value does the source give for `COCc1nncn1C1CN(C(=O)Cc2cc(OC)cc(OC)c2)C1` here?
Answer: -16%

Question: For `CC1CC(NS(=O)(=O)CCCC(F)(F)F)CCN1` (stereo not drawn), which “% Inhibition” value is on record?
Answer: -4%

Question: `O=C(C[C@H]1CCN(C(=O)Nc2ccccc2)C1)NC1CC1` was tested. Which “% Inhibition” value did it give?
Answer: -6%

Question: `CN(C)c1nc(N)cc(-c2cccc3cccnc23)n1` was tested. Which “% Inhibition” value did it give?
Answer: 44%

Question: How did the “% Inhibition” value turn out when `Cc1c(Cl)cccc1NC(=O)[C@H]1CC(=O)N(c2ccc(OCc3ccccc3)cc2)C1` was run?
Answer: -3%

Question: With `O=C(O)Cc1sc(-c2ccccc2)nc1O` as the compound, how does the “% Inhibition” value read?
Answer: 1%

Question: How did the “% Inhibition” value turn out when `COCCNC(=O)c1ccc(-n2nc(-c3nnc(C)o3)c(C)c2-c2ccc(OC)cc2)cc1` was run?
Answer: 46%

Question: How did the “% Inhibition” value turn out when `Cc1c(CCNC(=O)NCC2CC23CCc2ccccc23)cnn1C` (stereo not drawn) was run?
Answer: -4%

Question: Which “% Inhibition” value does the source give for `CC[C@@H](CO)NC(=O)Nc1cccc(C)c1` here?
Answer: 5%

Question: `CCN(C)C1(CNC(=O)c2ccc(-c3cc(F)ccc3O)cc2)CCCC1` was tested. Which “% Inhibition” value did it give?
Answer: 26%

Question: `CC(C)c1cc(=O)n(Cc2ccccc2Cn2cnc(C(C)C)cc2=O)cn1` was tested. Which “% Inhibition” value did it give?
Answer: -3%

Question: For `C[C@H]1CNCCN1C(=O)c1coc2ccccc12`, which “% Inhibition” value is on record?
Answer: -4%

Question: `NC(=NCc1cccc2cccnc12)N1CCN(c2nccs2)CC1` was tested. Which “% Inhibition” value did it give?
Answer: 57%

Question: For `C1=CCC(c2nc(-c3cnccn3)no2)C1`, which “% Inhibition” value is on record?
Answer: -6%

Question: For `CCCNC(=O)C1=Cc2ccccc2OC=C1`, which “% Inhibition” value is on record?
Answer: -9%

Question: `Cc1ccc(Cc2nn3c(C4CCN(S(C)(=O)=O)CC4)nnc3s2)cc1C` was tested. Which “% Inhibition” value did it give?
Answer: -8%

Question: `O=C(Nc1cccc2cccnc12)N1CCOCC1CC(O)c1cccs1` (stereo not drawn) was tested. Which “% Inhibition” value did it give?
Answer: 0%

Question: `Cc1ccc(NCc2ncccn2)cc1OCC1CCCCC1` was tested. Which “% Inhibition” value did it give?
Answer: 1%

Question: With `O=C(NC(N1CCCC1=O)(C(F)(F)F)C(F)(F)F)c1ccco1` as the compound, how does the “% Inhibition” value read?
Answer: -1%

Question: For `CCCn1nccc1C(=O)NCCCn1ncc2c(C)cccc21`, which “% Inhibition” value is on record?
Answer: -2%

Question: `Cc1ccccc1Nc1c(-c2c[nH]c3ccccc23)nc2ncccn12` was tested. Which “% Inhibition” value did it give?
Answer: 1%

Question: For `C[n+]1ccc(-c2ncc(-c3ccccc3)o2)c2ccccc21`, which “% Inhibition” value is on record?
Answer: 75%

Question: Which “% Inhibition” value does the source give for `COCC[C@](C)(O)CNC(=O)Nc1ccccc1` here?
Answer: 1%

Question: For `CC(C)(CC(=O)O)CC(=O)Nc1ccc(Cc2nnc3ccccn23)cc1`, which “% Inhibition” value is on record?
Answer: -4%

Question: For `O=C(Nc1nc2cccc(Cl)c2o1)c1cccc(F)c1`, which “% Inhibition” value is on record?
Answer: 92%

Question: For `Cc1nonc1N(Cc1ccc(Cl)cc1Cl)S(=O)(=O)c1ccccc1`, which “% Inhibition” value is on record?
Answer: -22%

Question: With `CCn1ccnc1C(=O)Nc1ccc(OC)nc1` as the compound, how does the “% Inhibition” value read?
Answer: -6%

Question: How did the “% Inhibition” value turn out when `O=C(COCC(=O)Nc1cccc(Cl)c1Cl)NCCC1=CCCCC1` was run?
Answer: -3%

Question: With `COc1cc(=O)[nH]cc1Br` as the compound, how does the “% Inhibition” value read?
Answer: -3%

Question: How did the “% Inhibition” value turn out when `CCNC(=O)C(=O)NCc1ccc(OC)cc1` was run?
Answer: -17%

Question: For `Cc1ccc(S(=O)(=O)c2ccc3c(c2)Oc2ccccc2N3)cc1`, which “% Inhibition” value is on record?
Answer: -10%

Question: Which “% Inhibition” value does the source give for `COc1ccc(NC(=O)CCC(=O)N2CCc3ccccc3C2)cc1` here?
Answer: 3%

Question: Which “% Inhibition” value does the source give for `Cc1cccc(Cn2ccc(-c3cccc(OCc4ccc(Cl)cc4Cl)c3)n2)c1` here?
Answer: -4%

Question: For `CCOC1CC2(CCN(Cc3cc(Cl)c(OC)cc3Cl)C2)C1` (stereo not drawn), which “% Inhibition” value is on record?
Answer: 1%

Question: `O=C(C[C@@H]1C=CCC1)Nc1nc(-c2ccc(Cl)cc2)cs1` was tested. Which “% Inhibition” value did it give?
Answer: 2%

Question: How did the “% Inhibition” value turn out when `Cc1ccc(S(=O)(=O)Cc2nc(-c3ccc(C(=O)NCc4ccc(C)o4)cc3)oc2C)cc1` was run?
Answer: -18%

Question: With `N#Cc1cc(S(=O)(=O)NCCN(C2CC2)S(=O)(=O)c2ccc(Cl)c(C#N)c2)ccc1Cl` as the compound, how does the “% Inhibition” value read?
Answer: 75%

Question: Which “% Inhibition” value does the source give for `CCS(=O)(=O)C1CN(C(=O)c2ccnn2C2CCCC2)C1` here?
Answer: -7%

Question: Which “% Inhibition” value does the source give for `CCNC(=O)C[C@H]1CCCCN1C(=O)C1CCN(Cc2csc(C)n2)CC1` here?
Answer: -1%

Question: `C#CCCCCC(=O)Nc1ncccc1Cl` was tested. Which “% Inhibition” value did it give?
Answer: -2%
